GDH-TPI counter – counter-screen for M. tuberculosis FBA inhibitors: GDH-TPI coupled enzymes. GDH-TPI coupled enzyme counterscreen, NADH absorbance. inhibition, % at 4.8 µM. hit rate 1.2% among 360,000. AID 588335; in the data active means inhibition above about 30%;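 further: 0% = DMSO wells and 100% = wells lacking the enzyme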
Rv3671c protease – inhibitors of M. tuberculosis serine protease Rv3671c; P9WHR9; inhibition, % at 5.96 µM; hit rate 0.048% among 320,000; AID 2606; in the data active means inhibition above about 38%;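 further: extracellular domain of Rv3671c used as enzyme; 0% = enzyme with DMSO and 100% = no enzyme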
FadD28 FP inh – inhibitors of Mycobacterium tuberculosis FadD28 bisubstrate binding. FadD28 bisubstrate probe binding, fluorescence polarization. inhibition, % at 12.5 µM. hit rate 0.22% among 360,000. AID 588549; in the data active means inhibition above about 8.5%, passing the limit was not always enough
Mtb UGM inh – blocks M. tuberculosis UGM enzyme; purified UGM, fluorescence polarization probe displacement; inhibition, % at 10 µM; P9WIQ1; hit rate 0.06% among 320,000; AID 504406; in the data active means inhibition above about 10%, passing the limit was not always enough
Target sequence (P9WIQ1 whole entry, looked up): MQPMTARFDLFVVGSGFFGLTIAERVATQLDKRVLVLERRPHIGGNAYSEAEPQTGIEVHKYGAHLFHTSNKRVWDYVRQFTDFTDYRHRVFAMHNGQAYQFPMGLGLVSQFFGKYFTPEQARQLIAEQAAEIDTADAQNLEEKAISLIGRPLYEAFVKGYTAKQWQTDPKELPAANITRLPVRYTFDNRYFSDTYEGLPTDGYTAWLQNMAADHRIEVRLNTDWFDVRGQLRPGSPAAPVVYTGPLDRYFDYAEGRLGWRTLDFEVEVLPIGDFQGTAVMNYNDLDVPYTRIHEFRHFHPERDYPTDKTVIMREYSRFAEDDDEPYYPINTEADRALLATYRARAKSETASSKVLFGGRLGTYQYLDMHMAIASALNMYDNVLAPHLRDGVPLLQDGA
Mtb hypoxia inh – inhibitors of hypoxia-regulated fluorescent reporter in Mycobacterium tuberculosis. M. tuberculosis hypoxia-regulated fluorescent reporter, fluorescence. fluorescence inhibition, % (no concentration beside the values). hit rate 0.1% among 300,000. AID 1159583; in the data active means fluorescence inhibition mostly above about 23%, no sharp cut-off; inactive means mostly below about 17%
Mtb FBA inh – inhibitors of M. tuberculosis fructose-bisphosphate aldolase; purified M. tuberculosis FBA, fluorescence read-out; inhibition, % at 1 µM; hit rate 2.3% among 360,000; in the data active means inhibition above about 27%;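 further: 0% = vehicle and 100% = reference inhibitor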
Numbers without * were called inactive; · = not tested or not shown; + = active, no number. An excerpt weighted towards active compounds, which were near 3.5% of everything screened.

SMILES | GDH-TPI counter | Rv3671c protease | FadD28 FP inh | Mtb UGM inh | Mtb hypoxia inh | Mtb FBA inh
Cc1c(C(=O)/C=C/N(C)C)nnn1-c1ccc(F)c(Cl)c1 | 35* | -3 | -1 | 1 | 6 | 1
COC(=O)/C(=N/Nc1ccccc1)N1CCCc2ccccc21 | 34* | 3 | -3 | · | · | -2
COCCNC(=O)c1cc2cc3ccc(OC)cc3nc2o1 | 22 | -4 | -3 | 2 | -5 | +
CCOc1ccc(-n2nc(C(=O)NC3CCCCC3)c3ccccc3c2=O)cc1 | 6 | -8 | -1 | 3 | 5 | 1
COc1cc2c(cc1OC)-c1cc(Nc3ccc(N(C)C)cc3)nc(=O)n1CC2 | 18 | 6 | -2 | 2 | 9 | 5
Cc1ccc(N2C(=O)N3C(c4ccc(F)cc4)C4C(=O)N(C5CCCCC5)C(=O)C4[C@]3(C)C2=O)cc1 (some centres not stated) | · | · | · | · | -2 | ·
CC1CCN(Cc2cc(=O)oc3cc(O)c(Cl)cc23)CC1 | 12 | 6 | 0 | 1 | 17 | +
COc1ccc(/C=C/C(=O)NC(=S)NNC(=O)c2cccnc2)cc1OC | 38* | 4 | -2 | 2 | -4 | -2
Cc1n[nH]c(C)c1CCC(=O)NN=Cc1c[nH]c2ccccc12 | · | · | · | · | -6 | ·
Cc1cc(C)nc(NN=Cc2ccncc2)n1 | · | · | · | · | 14 | ·
Cc1ccsc1/C=N/NC(=O)c1nnn(-c2nonc2N)c1CN(C)c1ccccc1 | 37* | -9 | -7 | -1 | · | 2
Cc1nn(C)c(C)c1C=NO | · | · | · | · | 0 | ·
CC1CC2C3CCC4=CC(=O)C=C[C@]4(C)[C@@]3(F)C(O)C[C@]2(C)[C@@]1(O)C(=O)COP(=O)(O)O (some centres not stated) | · | · | · | · | 12 | ·
COc1cc(/C=N/NC(=O)c2ccc(O)cc2)ccc1OCC(=O)N1CC(C)OC(C)C1 (configuration not stated) | 52* | 0 | -4 | -2 | · | -4
Nc1ncnc(N)c1N=Nc1ccccc1 | 7 | · | -2 | -1 | -4 | -7
O=C1NC(=S)S/C1=C\c1ccc(SCc2ccccc2)o1 | 17 | 3 | 18* | 2 | 10 | -9
CC1CN(C(C)CO)C(=O)c2cccc(NC(=O)Nc3ccc(F)cc3)c2OC1CN(C)Cc1ccccc1 (configuration not stated) | · | · | · | · | 4 | ·
COc1ccc(/C=C2\SC(=O)N(CCNC(=O)C3=COCCO3)C2=O)cc1 | 31* | 2 | 0 | -1 | -15 | 2
CC(=O)Nc1ccc(/C=N/NC(=O)c2cc3cc(C)ccc3nc2C)cc1 | 38* | -5 | 0 | -2 | · | 0
CCOc1ccc(/C=C/C(=O)Nc2ccc(C(N)=O)cc2)cc1OC | 51* | -14 | -1 | -2 | 7 | 5
C/C(=N\NC(=O)c1cccc(S(=O)(=O)N2CCOCC2)c1)c1cc2ccccc2o1 | 52* | 2 | -5 | -2 | · | -1
N#C/C(=C/C1=C(N2CCOCC2)C(=C/c2ccccc2)/CC1)C(=O)Nc1ccccc1F | 6 | · | 9.9* | · | 11 | 0
Cc1cc(=O)oc(C)c1C(=O)NCC(C)C | 7 | -2 | -1 | 1 | 2 | 2
O=C(CN1CCSCC1)NN=Cc1ccc(F)cc1 | · | · | · | · | 1 | ·
COc1cc(C=NN2CCN(Cc3ccccc3)CC2)cc(OC)c1OC(C)=O | · | · | · | · | 8 | ·
SMILES | GDH-TPI counter | Rv3671c protease | FadD28 FP inh | Mtb UGM inh | Mtb hypoxia inh | Mtb FBA inh
N#CCSc1nc2cc(C(=O)N3CCC(C(N)=O)CC3)ccc2c2nc3ccccc3n12 | 32* | 1 | -3 | 3 | -7 | 1
Cc1cccc(C(=O)NN=Cc2ccc(OCC(=O)N3CCCCC3)cc2)c1 | · | · | · | · | 12 | ·
COc1ccc(/C=N/Nc2nn3cnnc3c3ccccc23)cc1 | 35* | 6 | -4 | 0 | · | -3
Cc1cc2nccc(-c3ccc(F)cc3)n2n1 | -3 | 6 | 0 | 0 | -1 | 3
Cc1ccc(C)c(NC(=O)CN2C(=O)NC(C)(c3ccc4c(c3)OCCO4)C2=O)c1 (configuration not stated) | -2 | -9 | -3 | 0 | 34* | -2
COC(=O)C1=C(c2ccc(OC)c(OC)c2)CC2CCC1N2C(=O)N1CCC(C)CC1 (configuration not stated) | · | · | · | · | 9 | ·
O=C(Oc1ccc2ccc(=O)oc2c1)c1ccc([N+](=O)[O-])cc1 | -2 | 1 | -3 | 2 | 0 | 183*
COc1ccc(Cc2nc3ccccc3n2CC(=O)NN=Cc2ccc(O)cc2)cc1OC | · | · | · | · | 7 | ·
FC(F)(F)C(F)(F)C(F)(F)c1nc2nc(Cl)c(Cl)nc2[nH]1 | 34* | · | -1 | · | · | 14
N#C/C(=C\c1ccc(OCC(N)=O)cc1)C(=O)NC1CC1 | 45* | 3 | -3 | 0 | 13 | -4
O=C(N/N=C/c1c(O)n(CCc2ccc(F)cc2)c(=O)[nH]c1=O)c1ccccc1 | 16 | 12 | -1 | 0 | -3 | 1
O=C(NN=C1CC2CC=CC12)c1ccc(O)cc1 (configuration not stated) | · | · | · | · | 3 | ·
Cc1cccn2c(=O)c3cc(C#N)c(=N)n(CCN4CCOCC4)c3nc12 | 0 | · | 0 | · | 2 | 53*
O=C(Nc1ccccc1)C1=CC(c2coc3ccccc3c2=O)CC(OCCCCO)O1 (configuration not stated) | · | · | · | · | -3 | ·
CSC(=NS(=O)(=O)c1ccc(N)cc1)NS(=O)(=O)c1cccs1 | 5 | · | 17* | · | 9 | 1
O=C1CN(C(=O)COC(=O)c2ccccc2NCc2ccco2)c2ccccc2N1 | 14 | -15 | 0 | 0 | 13 | 61*
CCN(CC)c1ccc(C=NN(c2ccccc2)c2ccccc2)c(O)c1 | · | · | · | · | 9 | ·
COc1cc2c(cc1OC)-c1cc(OCc3ccccc3Cl)nc(=O)n1CC2 | 29 | -1 | 0 | -1 | 7 | 99*
CC1CCN(C2(O)C(=O)Nc3ccc(Cl)cc32)CC1 (configuration not stated) | 7 | 8 | -2 | 0 | 18 | 0
C=CCn1c(-c2ccccc2)nc2nc3ccccc3nc21 | 39* | -2 | -4 | -4 | 21 | 126*
Cc1nc2ccccc2c2nc(N)nn12 | 5 | -3 | -3 | 1 | 14 | 6
COc1ccc(/C=C/C(=O)Nc2ccc(S(=O)(=O)Nc3onc(C)c3C)cc2)cc1OC | 37* | 0 | -2 | -2 | 13 | 0
O=C1NC(=Nc2ccccc2Cl)S/C1=C\c1cccc([N+](=O)[O-])c1O | 36* | -3 | 21* | 0 | · | -10
Cc1ccc(C2CC(=O)NC(SCC(=O)Nc3nccs3)=C2C#N)cc1 (configuration not stated) | 0 | 1 | 12* | 4 | · | -8
